Inconclusive results are not listed. A call without a number means that no potency is given here. Calls of active or inactive are those of the source. Calls come from the whole dose curve; as a rule, active = well fitted curve in the direction sought with a large enough effect; inconclusive = small, poorly fitted or top-dose-only effect, or another doubt; inactive = no such curve, though single readings can be large; an effect the other way counts as inactive or inconclusive.
system: Zika virus NS2B-NS3 protease (unlinked); experiment: Optimization of GU AMC qHTS for Zika virus inhibitors: Unlinked NS2B-NS3 protease assay (AID 1347151); details: recombinant ZIKV NS2B-NS3 protease, fluorogenic AMC substrate; series mostly up to 52.5 µM; note: nearly all actives have a fitted effect of over 80% in size
Summary of the method: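 In this qHTS, compounds acted on 25 nM unlinked Zika NS2B–NS3 in pH 8.0 Tris/Tween buffer. Cleavage of an AMC peptide ran 15 min at room temperature, to about 20% conversion.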

Question: `COc1ccccc1N1CCN(CCCNc2cc(=O)n(C)c(=O)n2C)CC1` was tested. Which Potency did it give?
Answer: The Potency was “inactive”.

Question: Which Potency does the source give for `O=C1NCC2(CCN(CCc3ccccc3)CC2)O1` here?
Answer: The Potency was “inactive”.

Question: Which Potency does the source give for `CC(=O)c1ccc(S(=O)(=O)NC(=O)NC2CCCCC2)cc1` here?
Answer: The Potency was “inactive”.

Question: With `CCN(CC)CCOC(=O)c1ccc(N)cc1` as the molecule, how does the Potency read?
Answer: The Potency was “inactive”.

Question: `O=C1NC(=O)C(c2ccccc2)(c2ccccc2)N1` was tested. Which Potency did it give?
Answer: The Potency was “inactive”.

Question: For `CCN(CC)CCNC(=O)c1ccc(N)cc1`, which Potency is on record?
Answer: The Potency was “inactive”.

Question: Which Potency does the source give for `CCCCC1C(=O)N(c2ccccc2)N(c2ccccc2)C1=O` here?
Answer: Its Potency is “inactive”.

system: Zika virus NS2B-NS3 protease; experiment: Primary screen GU AMC qHTS for Zika virus inhibitors (AID 1347154); details: Zika NS2B-NS3 unlinked protease, AMC fluorogenic substrate; series mostly up to 54.1 µM; note: nearly all actives have a fitted effect of over 70% in size
Summary of the method: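 Unlinked Zika NS2B hydrophilic domain/NS3 protease domain noncovalent complex (25 nM final) in 10 mM Tris-HCl pH 8.0, 0.01% Tween 20, with AMC peptide substrate. Fluorescence (ex 340, em 450 nm) change over 15 min, room temperature; percent inhibition fitted to 4-parameter Hill equation.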

Question: Which Potency does the source give for `C[N+](C)(C)CCCCCC[N+](C)(C)C` here?
Answer: The Potency was “inactive”.

Question: `Cc1cccc(C)c1OCC(C)N` (stereo unspecified) was tested. Which Potency did it give?
Answer: Its Potency is “inactive”.

Question: With `CC(=O)N[C@@H](CS)C(=O)O` as the molecule, how does the Potency read?
Answer: The Potency was “inactive”.

Question: `NC(N)=Nc1nc(CSCC/C(N)=N/S(N)(=O)=O)cs1` was tested. Which Potency did it give?
Answer: The Potency was “inactive”.

Question: `CC(=O)CCCCn1c(=O)c2c(ncn2C)n(C)c1=O` was tested. Which Potency did it give?
Answer: The Potency was “inactive”.

Question: `CC(=O)O[C@]1(C(C)=O)CC[C@H]2[C@@H]3C=C(Cl)C4=CC(=O)[C@@H]5C[C@@H]5[C@]4(C)[C@H]3CC[C@@]21C` was tested. Which Potency did it give?
Answer: The Potency was “inactive”.

Question: Which Potency does the source give for `Cc1[nH]c(C=C2C(=O)Nc3ccc(S(=O)(=O)Cc4c(Cl)cccc4Cl)cc32)c(C)c1C(=O)N1CCC[C@H]1CN1CCCC1` here?
Answer: The Potency was “inactive”.

Question: `CC(C)(C(=O)NCC(F)(F)C(F)(F)F)C(=O)N[C@@H]1C(=O)Nc2ccccc2-c2ccccc21` was tested. Which Potency did it give?
Answer: The Potency was “inactive”.

Question: How did the Potency turn out when `CC(C)NCC(O)COc1cccc2[nH]ccc12` (stereo unspecified) was run?
Answer: The Potency was “inactive”.

Question: For `CC1=C(/C=C/C(C)=C/C=C/C(C)=C/C(=O)Nc2ccc(O)cc2)C(C)(C)CCC1`, which Potency is on record?
Answer: The Potency was “inactive”.

Question: With `CCCNC(=O)NS(=O)(=O)c1ccc(Cl)cc1` as the molecule, how does the Potency read?
Answer: Its Potency is “inactive”.

Question: For `COC(=O)[C@@H]1[C@H]2C[C@H]3c4[nH]c5ccccc5c4CCN3C[C@@H]2CC[C@@H]1O`, which Potency is on record?
Answer: The Potency was “inactive”.

Question: `CN(C)CCC(c1ccccc1)c1ccccn1` (stereo unspecified) was tested. Which Potency did it give?
Answer: The Potency was “inactive”.

Question: How did the Potency turn out when `CCN1CCC[C@H]1CNC(=O)c1cc(S(N)(=O)=O)ccc1OC` was run?
Answer: The Potency was “inactive”.

Question: `Clc1ccc(Cn2c(CN3CCCC3)nc3ccccc32)cc1` was tested. Which Potency did it give?
Answer: Its Potency is “inactive”.

Question: How did the Potency turn out when `COc1cccc(-c2cc(=O)c3ccccc3o2)c1N` was run?
Answer: The Potency was “inactive”.

Question: With `CC(=NNC(=S)N1CCC1)c1ccccn1` as the molecule, how does the Potency read?
Answer: The Potency was “inactive”.

Question: How did the Potency turn out when `CC(C)(C)c1ccc(C(O)CCCN2CCC(C(O)(c3ccccc3)c3ccccc3)CC2)cc1` (stereo unspecified) was run?
Answer: Its Potency is “inactive”.

Question: How did the Potency turn out when `O=C(Nc1cccc(Br)c1)c1cccc(S(=O)(=O)N2CCCCCC2)c1` was run?
Answer: The Potency was “inactive”.

Question: `COc1ccc(-c2coc3cc(O)cc(O)c3c2=O)cc1` was tested. Which Potency did it give?
Answer: The Potency was “inactive”.

Question: With `O=C(NCCN1CCOCC1)c1ccc(Cl)cc1` as the molecule, how does the Potency read?
Answer: Its Potency is “inactive”.

Question: For `CC(=O)O[C@]1(C(C)=O)CC[C@@H]2[C@@H]3C[C@H](C)C4=CC(=O)CC[C@]4(C)[C@H]3CC[C@@]21C`, which Potency is on record?
Answer: Its Potency is “inactive”.

Question: For `COc1ccccc1N1CCN(CCCNc2cc(=O)n(C)c(=O)n2C)CC1`, which Potency is on record?
Answer: Its Potency is “inactive”.

Question: Which Potency does the source give for `CC[C@]1(O)C[C@@H]2CN(CCc3c([nH]c4ccccc34)[C@@](C(=O)OC)(c3cc4c(cc3OC)N(C=O)[C@@H]3C45CCN4CC=C[C@](CC)([C@H]45)[C@@H](OC(C)=O)[C@]3(O)C(=O)OC)C2)C1` (stereo partly specified) here?
Answer: Its Potency is “inactive”.

Question: How did the Potency turn out when `CCOc1ccc(Nc2nc(-c3c(C)nc4ccccn34)cs2)cc1` was run?
Answer: Its Potency is “inactive”.

Question: With `CN[C@@H](C)C(=O)N[C@H]1CN(C(=O)CC(C)C)CC[C@H]2CC[C@@H](C(=O)NC(c3ccccc3)c3ccccc3)N2C1=O` as the molecule, how does the Potency read?
Answer: Its Potency is “inactive”.

Question: `O=C1NCC2(CCN(CCc3ccccc3)CC2)O1` was tested. Which Potency did it give?
Answer: The Potency was “inactive”.

Question: With `CC1(C)CCC[C@@]2(C)[C@@H]1CC[C@@]1(C)OC(=O)C[C@H]21` as the molecule, how does the Potency read?
Answer: The Potency was “inactive”.

Question: With `CC(=O)c1ccc(S(=O)(=O)NC(=O)NC2CCCCC2)cc1` as the molecule, how does the Potency read?
Answer: The Potency was “inactive”.

Question: Which Potency does the source give for `NC1=N[C@@]2(c3cc(NC(=O)c4ccc(F)cn4)ccc3F)COC[C@@H]2CS1` here?
Answer: The Potency was “inactive”.

Question: With `CCN(CC)CCOC(=O)c1ccc(N)cc1` as the molecule, how does the Potency read?
Answer: The Potency was “inactive”.

Question: Which Potency does the source give for `O=C1NC(=O)C(c2ccccc2)(c2ccccc2)N1` here?
Answer: Its Potency is “inactive”.

Question: Which Potency does the source give for `CCN(CC)CCNC(=O)c1ccc(N)cc1` here?
Answer: The Potency was “inactive”.

Question: `CCCCC1C(=O)N(c2ccccc2)N(c2ccccc2)C1=O` was tested. Which Potency did it give?
Answer: Its Potency is “inactive”.

Question: With `CO[C@H]1C[C@@H]2CC[C@@H](C)[C@@](O)(O2)C(=O)C(=O)N2CCCC[C@@H]2C(=O)O[C@H]([C@H](C)C[C@@H]2CC[C@H](OCCO)[C@H](OC)C2)CC(=O)[C@H](C)C=C(C)[C@@H](O)[C@@H](OC)C(=O)[C@H](C)C[C@H](C)C=CC=CC=C1C` as the molecule, how does the Potency read?
Answer: Its Potency is “inactive”.

system: Zika virus NS2B-NS3 protease (unlinked complex); experiment: Primary screen GU Rhodamine qHTS for Zika virus inhibitors: Unlinked NS2B-NS3 protease assay (AID 1347159); details: Recombinant ZIKV NS2B-NS3 protease, Rhodamine110 substrate fluorescence; series mostly up to 107 µM; note: nearly all actives have a fitted effect of over 60% in size; note: potency is the fitted concentration of half-maximal effect
Summary of the method: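 Percent inhibition derives from the 15-min fluorescence change (ex 480, em 540 nm), normalized to no-enzyme and no-inhibitor wells. Reactions contained 25 nM NS2B-NS3 complex and 1.5 microM substrate in 10 mM Tris-HCl pH 8.0.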

Question: With `CC(=O)CCCCn1c(=O)c2c(ncn2C)n(C)c1=O` as the molecule, how does the Potency read?
Answer: Its Potency is “inactive”.

Question: With `CC(=O)O[C@]1(C(C)=O)CC[C@H]2[C@@H]3C=C(Cl)C4=CC(=O)[C@@H]5C[C@@H]5[C@]4(C)[C@H]3CC[C@@]21C` as the molecule, how does the Potency read?
Answer: The Potency was “inactive”.

Question: For `CC(C)NCC(O)COc1cccc2[nH]ccc12` (stereo unspecified), which Potency is on record?
Answer: Its Potency is “inactive”.

Question: How did the Potency turn out when `CCCNC(=O)NS(=O)(=O)c1ccc(Cl)cc1` was run?
Answer: The Potency was “inactive”.

Question: How did the Potency turn out when `COC(=O)[C@@H]1[C@H]2C[C@H]3c4[nH]c5ccccc5c4CCN3C[C@@H]2CC[C@@H]1O` was run?
Answer: Its Potency is “inactive”.

Question: Which Potency does the source give for `CN(C)CCC(c1ccccc1)c1ccccn1` (stereo unspecified) here?
Answer: The Potency was “inactive”.

Question: `CCN1CCC[C@H]1CNC(=O)c1cc(S(N)(=O)=O)ccc1OC` was tested. Which Potency did it give?
Answer: Its Potency is “inactive”.

Question: `Clc1ccc(Cn2c(CN3CCCC3)nc3ccccc32)cc1` was tested. Which Potency did it give?
Answer: The Potency was “inactive”.

Question: `O=C(Nc1cccc(Br)c1)c1cccc(S(=O)(=O)N2CCCCCC2)c1` was tested. Which Potency did it give?
Answer: The Potency was “inactive”.

Question: For `COc1ccccc1N1CCN(CCCNc2cc(=O)n(C)c(=O)n2C)CC1`, which Potency is on record?
Answer: Its Potency is “inactive”.

Question: For `CC1(C)CCC(CN2CCN(c3ccc(C(=O)NS(=O)(=O)c4ccc(NCC5CCOCC5)c([N+](=O)[O-])c4)c(Oc4cnc5[nH]ccc5c4)c3)CC2)=C(c2ccc(Cl)cc2)C1`, which Potency is on record?
Answer: The Potency was 2.24 µM (active).

Question: `CCOc1ccc(Nc2nc(-c3c(C)nc4ccccn34)cs2)cc1` was tested. Which Potency did it give?
Answer: The Potency was “inactive”.

Question: `CN[C@@H](C)C(=O)N[C@H]1CN(C(=O)CC(C)C)CC[C@H]2CC[C@@H](C(=O)NC(c3ccccc3)c3ccccc3)N2C1=O` was tested. Which Potency did it give?
Answer: The Potency was “inactive”.

Question: How did the Potency turn out when `CCN(CC)CCNC(=O)c1ccc(N)cc1` was run?
Answer: The Potency was “inactive”.

Source: PubChem BioAssay (NCATS)
